# The campaign covered roughly 2,500 compounds. About 1,100 (44%) were called active. So high a share suggests a set chosen from earlier hits. Some of the results follow. Unmarked numbers belong to inactive results.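 The calls were made as follows: active = inhibition above 50% at 4 µM in the single-point screen; inactive = inhibition of 50% or less.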
# Assay: TNF-a-driven NF-kB reporter inhibitors, primary screen, selectivity assay for NOD1/NOD2 signaling inhibitor project, cell-based, HEK293T NF-kB-Luc, luminescence (AID 1852)
# Details: TNF-a induced, 14 h, at 4 µM, stronger effect = higher value
row,SMILES,inhibition
1,C/C=C/Cn1c(SCc2ccc(C)cc2)nc2c1c(=O)[nH]c(=O)n2C,18.9%
2,O=C1C(Cl)=C(Nc2ccccc2)C(=O)c2ccccc21,-83.5%
3,COc1ccc2c(c1)c(C(C)=O)c(C)n2CCc1ccccc1,53.2% (active)
4,O=c1c2cc(Cl)ccc2nc(-c2ccc(Cl)c(Cl)c2)n1O,74.1% (active)
5,Cc1ccc(NC(=S)NC(=O)c2ccc(F)cc2)cc1S(=O)(=O)Nc1cccc(Cl)c1,32.5%
6,CCOC(=O)/C=C/C(=O)Nc1cccc([N+](=O)[O-])c1,72.3% (active)
7,CC(=O)NCCC(=O)N1CCc2c([nH]c3ccccc23)C1c1cccc(Cl)c1 (stereo unspecified),6.2%
8,O=C(CCl)Nc1cccc(S(=O)(=O)N2CCCCCC2)c1,30.6%
9,COc1cc(/C=C/c2ccc3cccc(O)c3n2)ccc1O,105% (active)
10,O=C(O)c1ccc(S(=O)(=O)/N=C2\C=C(Nc3ccccc3F)C(=O)c3ccccc32)cc1,89.6% (active)
11,CCS(=O)(=O)c1ccc2oc(SCC(=O)NCc3ccccc3)nc2c1,36.5%
12,O=C(c1ccc2c(c1)N(Cc1ccccc1)C(=O)c1ccccc1S2)N1CCCC1,34.7%
13,CN(C)S(=O)(=O)N1CCC(Oc2cccc(C(=O)NC3CCCCC3)c2)CC1,20.4%
14,N#C/C(=C\C=C\c1ccccc1[N+](=O)[O-])C(=O)NC1CCCCC1,61.6% (active)
15,COc1ccc(NC(=O)/C(Cl)=C(/Cl)S(=O)(=O)Cc2ccc(C)cc2)cn1,108% (active)
16,Cc1nn(-c2ccccc2)c(Cl)c1CN(C(=O)CCl)c1ccc(Cl)cc1,105% (active)
17,COc1ccc(-n2cnc3c(sc4nc(N5CCOCC5)c5c(c43)CCCC5)c2=O)cc1,46.4%
18,Cc1ccccc1-n1nnnc1Sc1nnnn1-c1ccccc1,75.4% (active)
19,COc1ccc2c(C)nc(Nc3nc(-c4ccccc4)cc(=O)[nH]3)nc2c1,42.1%
20,Nc1ncc(Br)cc1S(=O)(=O)Nc1cc(C(F)(F)F)cc(C(F)(F)F)c1,78% (active)
21,Brc1ccccc1OCCCCn1cnc2ccccc21,-10.4%
22,COc1ccccc1CNC(=O)C1CCN(C(=O)[C@@H]2Cc3ccccc3CN2)CC1,14.5%

row,SMILES,inhibition
1,Cc1ccc(S(=O)(=O)n2c(N)nc3ccccc32)cc1,-1.7%
2,Cn1cccc1Cc1nnc(SCC(=O)Nc2ccc(Cl)cc2)n1-c1ccc(F)cc1,42%
3,CCOC(=O)c1sc(NC(=O)c2cc(-c3ccccc3)nc3ccccc23)c(C#N)c1C,80.3% (active)
4,COc1ccccc1C1/C(=C(/O)c2ccc(OC(C)C)cc2)C(=O)C(=O)N1c1cc(C)on1 (stereo unspecified),35.4%
5,O=CN1CCN(c2c([N+](=O)[O-])c(=O)oc3ccccc23)CC1,-17%
6,CN(C)c1cc[n+](CC(=O)c2ccc(-c3ccccc3)cc2)cc1,47.3%
7,CCCCCCCCCn1c2c(c(=N)c3c1CCC3)CCCC2,91.2% (active)
8,COc1ccc2c(C#N)c3ccccn3c2c1,66.3% (active)
9,O=C(CN(Cc1ccccc1)S(=O)(=O)c1ccc2c(c1)OCCO2)Nc1ccc2c(c1)OCCO2,8.4%
10,CCC1C/C(=C\c2cc(OC)c(OC)cc2OC)C(=O)/C(=C/c2cc(OC)c(OC)cc2OC)C1 (stereo unspecified),36.6%
11,O=C(N/N=C/c1ccc([N+](=O)[O-])s1)c1cccc(Br)c1,66.8% (active)
12,COc1ccc(-c2cc(=O)oc3cc(OCC(=O)Nc4ccc(CCO)cc4)ccc23)cc1,38.3%
13,C/C(=N\NC(=O)C(C)Oc1ccc([N+](=O)[O-])cc1)c1ccccn1 (stereo unspecified),103% (active)
14,COc1ccc(/C=C2/SC(=S)N(CCC(=O)O)C2=O)cc1,36%
15,C/C(=N\NC(=O)c1ccc(Cl)cc1)c1ccc(Br)s1,9.8%
16,O=C(Nc1nc2cc3c(cc2s1)OCCO3)C1=COCCO1,22.7%
17,O=[N+]([O-])c1cccc(S(=O)(=O)NCc2ccncc2)c1,42.3%
18,C=C(C)C(=O)O[C@H]1C/C(C)=C\C(=O)/C=C(\C)[C@H](O)[C@@H]2OC(=O)C(=C)[C@@H]21,102% (active)
19,CCc1ccc(C(=O)Nc2nc3ccccc3[nH]2)cc1,103% (active)
20,CC(=O)c1c(C)n(-c2ccc(Cl)cc2)c2ccc(O)cc12,12.3%
21,O=C(Nc1nnc(S(=O)(=O)N2CCCCCC2)s1)c1ccc(Br)cc1,-43.1%
22,O=C(c1cnc(N2CCN(c3ccccn3)CC2)c2ccccc12)N1CCN(c2cccc(Cl)c2)CC1,53.2% (active)

row,SMILES,inhibition
1,O=C1S/C(=C\c2ccc(O)c([N+](=O)[O-])c2)C(=O)N1Cc1cccc([N+](=O)[O-])c1,19.6%
2,COc1ccc(NS(=O)(=O)c2ccc3c(c2)NC(=O)C(C)S3)cc1 (stereo unspecified),9.8%
3,COc1cc(CNc2ccc3[nH]c(=O)[nH]c3c2)ccc1OCc1c(F)cccc1Cl,49.2%
4,Cc1ccc(-c2c(C#N)c(N)n3c(nc4ccccc43)c2C#N)cc1,33.8%
5,Nc1[nH]n2c(=O)cc(-c3ccccc3)nc2c1N=Nc1ccc2c(c1)OCO2,50.6% (active)
6,CC1CCc2c(sc(NC(=O)c3cccs3)c2C(=O)O)C1 (stereo unspecified),-35.7%
7,CCOc1ccc(-c2nc(CSCC(=O)N3CCN(c4cccc(OC)c4)CC3)c(C)o2)cc1,49.3%
8,C[C@@H](C(=O)Nc1ccc2ccccc2c1)[C@@H]1C[C@@]1(C)[C@@H](NC(=O)c1cnccn1)c1ccccc1,-2.6%
9,C/C(=N\NC(=O)c1ccc2c(c1)OCCO2)c1ccccc1,14%
10,O=C(N/N=C/c1ccc(O)cc1O)c1ccncc1,28.2%
11,Cc1cc(C(=O)NC2CCCc3c2cnn3-c2cccc(C)c2C)n(C)n1 (stereo unspecified),56.4% (active)
12,CC1CN(CCCCOc2ccc(Cl)c3ccccc23)CC(C)O1 (stereo unspecified),8.2%
13,Cc1nc2ccccc2c(C)c1C(=O)c1ccc(F)cc1,66% (active)
14,CCOC(=O)C1CCN(C(=O)Cn2cnc3sc(C)c(S(=O)(=O)N4CCC(C)CC4)c3c2=O)CC1,55.3% (active)
15,O=C(c1ccc(S(=O)(=O)c2cccc(Cl)c2)c([N+](=O)[O-])c1)N1CCN(Cc2ccccc2)CC1,53.1% (active)
16,O=C(N/N=C/c1ccccn1)c1cc([N+](=O)[O-])cc([N+](=O)[O-])c1,96.4% (active)
17,CCOc1ccccc1CNC(=O)Cn1nc(C)c2c(C)n(-c3ccc(C)cc3)nc2c1=O,55% (active)
18,COC(=O)c1ccccc1NC1=C/C(=N\S(=O)(=O)c2ccc(C(=O)O)cc2)c2ccccc2C1=O,106% (active)
19,CC1CC(=O)N(c2ccc(NCCc3ccccc3)c([N+](=O)[O-])c2)C1=O (stereo unspecified),-4.9%
20,Cc1cc(/C=N/n2cnnc2)c(C)n1-c1ccc(OCc2ccc(Cl)cc2Cl)cc1,71.9% (active)
21,CC1(C)CC(N2CCN(C(c3ccccc3)c3ccccc3)CC2)=CC(=[N+]2CCCCC2)C1,80.1% (active)
22,CCc1nnc(NC(=O)c2nc(S(=O)(=O)Cc3ccc(C)cc3)ncc2Cl)s1,71.9% (active)

row,SMILES,inhibition
1,Cc1[nH]n(-c2cccc(Cl)c2)c(=O)c1-c1ccc(Cl)cc1,51.9% (active)
2,CCCCNC(=O)c1sc(=S)n2c1[nH]c(=O)c1ccccc12,69.9% (active)
3,C=CCn1c(O)c(N=NC(=S)Nc2cccc(C)c2)c2ccccc21,8.8%
4,Cc1ccc(-c2nn(-c3ccccc3)cc2/C=N/NC(=O)c2ccc(Br)o2)cc1,95.5% (active)
5,CCOc1ccc2nc(NC(=O)c3ccccn3)sc2c1,102% (active)
6,Cc1cc(C)nc(N/N=C/c2c[nH]c3ccccc23)n1,29%
7,Cc1ccc(NC(=O)CSc2nc(C)c(Cc3ccccc3)c(=O)[nH]2)cc1,20%
8,O=[N+]([O-])c1cc(/C=N/Nc2nc3ccccc3[nH]2)c(O)cc1O,66.5% (active)
9,NC(=O)c1nsc(C(=O)N(c2ccccc2F)C(C(=O)NCc2ccc(F)cc2)c2ccc(O)cc2)c1N (stereo unspecified),69.7% (active)
10,CC1CCCCC1NC(=O)/C(C#N)=C/C=C/c1ccccc1[N+](=O)[O-] (stereo unspecified),47.1%
11,Cc1nn(-c2ccccc2)c(Cl)c1CN(C(=O)CCl)c1cccc2ccccc12,14.9%
12,O=C(Nc1ccccc1C(=O)Nc1nnc(C(F)(F)F)s1)c1ccccc1Cl,86.7% (active)
13,S=C(Nc1ccc(Cl)c(Cl)c1)NC1CCCCC1,44.7%
14,O=C(COc1ccc(Cl)cc1)Nc1nc(-c2ccncc2)cs1,20.3%
15,COC(=O)c1sccc1NC(=O)CSc1ccccc1NS(=O)(=O)c1ccc(Br)cc1,26.3%
16,Cc1cc(Nc2cccc([N+](=O)[O-])c2)n2c(nc3ccccc32)c1C#N,78.7% (active)
17,Cc1nn(-c2cc(C(F)(F)F)ccc2Cl)c2nc(C(Cl)(Cl)Cl)[nH]c(=O)c12,71.3% (active)
18,O=C(CSc1nc2ccccc2c(=O)[nH]1)Nc1ccccc1C(F)(F)F,21.5%
19,CCNC(=O)/C(C#N)=C/c1c(N2CCN(c3cccc(Cl)c3)CC2)nc2c(C)cccn2c1=O,-19.8%
20,Cc1ccc(NC(=O)CSc2ncnc3ccccc23)cc1S(=O)(=O)N1CCOCC1,39.8%
